This is a sample that favours compounds with a hit; in the whole collection about 7.9% have one here.
MCF10A rerep = DNA re-replication induction in MCF 10a cells; AID 624296; Potency, µM (highest dose often 46.1 µM), inactives show at the top dose activity, positive = re-replication, usual class: activators; 350,000 tested, 2.9% active; MCF 10A DNA re-replication, Hoechst nuclear intensity, 48 h; also: % of control where 0% means no effect; nearly all actives have a fitted effect of over 50% in size
KB-V1 MDR tox = KB-V1 MDR subline cytotoxicity | KB-V1 MDR cells viability, CellTiter-Glo, 72 h | Potency, µM (highest dose often 46.1 µM), most hits filed as cytotoxic | 400,000 tested, 3.4% active | AID 1347076; also: % is scaled to controls: 0 for no effect and ±100 for the full control effect; nearly all actives have a fitted effect of over 60% in size
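KB-V1, DMEM (no phenol red) + 10% FBS; cpd pin-transferred, titration series; 72 h, 37 degrees C; CellTiter-Glo, luminescence. Data normalized, curve-fit.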
KB-3-1 cytotox = KB-3-1 parental cell cytotoxicity | KB-3-1 viability, CellTiter-Glo ATP luminescence, 72 h | Potency, µM (titrated, usually from 46.1 µM), actives largely listed as cytotoxic | 400,000 tested, 1.4% active | AID 1347075; also: % is scaled to controls: 0 for no effect and ±100 for the full control effect; nearly all actives have a fitted effect of over 60% in size
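Cytotoxicity in the drug-sensitive parental line KB-3-1 was scored as loss of CellTiter-Glo luminescence following 72 h incubation with compound. Values come from curve fitting of normalized concentration-response data.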
HT1080NT lethal = kills 2HG-producing HT-1080-NT fibrosarcoma cells. Potency, µM (highest dose often 46.1 µM), inactives show at the top dose activity, negative = less viability, most hits filed as cytotoxic. AID 686970. 360,000 tested, 1.6% active. HT-1080-NT fibrosarcoma viability, CellTiter-Glo ATP luminescence, 48 h;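 also: NT is the 2HG producing partner of a matched IDH1 knockdown line; 0% = DMSO-treated cells and -100% = media-only wells without cells; nearly all actives have a fitted effect of over 55% in size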
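Read-out is CellTiter-Glo luminescence after 10 minutes at room temperature, following 48 hours' compound treatment of HT-1080-NT cells (750 cells/well, RPMI, 5% FBS, 37 degrees C).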
HT1080 IDH1KD tx = HT-1080 IDH1 knockdown cell toxicity (counter line) | HT-1080 IDH1 knockdown viability, ATP luminescence, 48 h | Potency, µM (titrated, usually from 46.1 µM), for inactives: top-dose activity, negative = toxicity, actives largely listed as cytotoxic | 360,000 tested, 2% active;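 also: 0% = DMSO wells and -100% = cell-free medium wells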
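Luminescent ATP read-out (CellTiter-Glo, 10 min at room temperature) after 48 h compound exposure at 37 °C gave viability of IDH1-knockdown HT-1080 cells. Activity was normalised to DMSO and cell-free wells, then fitted as concentration-response curves.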
SW480 rerep = DNA re-replication induction in SW480 cells; SW480 DNA re-replication, Hoechst DNA content imaging, 48 h; 340,000 tested, 1.8% active; Potency, µM (doses to about 46.1 µM), for inactives: at the highest dose re-replication activation, hits mostly activators; also: % of control where 0% means no effect; nearly all actives have a fitted effect of over 55% in size
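Cells (250 per well) received 23 nL compound or DMSO by pin tool and were kept 48 hr at 37 C, 5% CO2. Nuclei were then stained with Hoechst for 40 min and scanned for DNA content.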
* hit, by the source's call; i = inactive; ? = inconclusive; · = no result shown; [ ] = remark or other dose. Calls follow the shape of the dose curve; as a rule, active = well fitted curve in the direction sought with a large enough effect; inconclusive = small, poorly fitted or top-dose-only effect, or another doubt; inactive = no such curve, though single readings can be large; an effect the other way counts as inactive or inconclusive. Potency is read from the fitted curve at half-maximal effect.

SMILES	MCF10A rerep	KB-V1 MDR tox	KB-3-1 cytotox	HT1080NT lethal	HT1080 IDH1KD tx	SW480 rerep
CC(=O)Nc1nc2ccccc2n1CCOc1ccccc1	?	i	?	-20%	-28%	14%
COc1cccc(S(=O)(=O)Nc2ccc3c(c2)C(=O)N(C)C[C@H](OC)[C@H](C)CN(Cc2ccccc2F)[C@@H](C)CO3)c1	·	15µM*	?	?	?	·
Cc1nc(SCCc2ccccc2)[nH]c(=O)c1C	-5%	3.3µM*	3.3µM*	-1%	-1%	?
COc1cc2c(Nc3ccc(Br)cc3F)ncnc2cc1OCC1CCN(C)CC1	27µM*	·	·	·	·	?
O=C(CSc1nc2ccccc2n1Cc1ccccc1Cl)NCc1ccccc1	·	i	i	·	·	·
CCC(=O)N1N=C(c2cccc(NS(C)(=O)=O)c2)CC1c1cccs1 (stereo not given)	1%	18µM*	i	3%	0%	-87%
COc1cc(NC(=O)c2cc(Cl)c(OC)c(Cl)c2)ccc1NC(=O)c1cc2ccccc2o1	·	i	i	·	·	·
O=C(NNC(=O)c1cc2cc(Br)ccc2oc1=O)c1ccc(O)cc1O	?	?	i	?	1.8µM*	11%
O=C(Nc1nccs1)c1nc[nH]c1C(=O)NCc1ccccc1	0%	i	?	?	0.82µM*	2%
COc1ccc(OC)c(C2CC(c3ccccc3)=NN2C(=S)Nc2ccccc2)c1 (stereo not given)	4.1µM*	i	i	?	?	4.6µM*
CCOC(=O)CCCCC(=O)c1[nH]c(=O)[nH]c1CSc1nnc2c3ccccc3n(C(C)C)c2n1	23%	15µM*	i	-20%	-19%	-6%
CCN(CC)C(=O)CSc1nc(C)cc(C)c1C#N	1%	i	i	21%	16%	-6%
COc1ccccc1C(=O)Nc1ccc2nc(SCCOc3ccccc3C)sc2c1	·	i	i	·	·	·
CCOc1cc(/C=C2\SC(=N)N(c3nccs3)C2=O)ccc1OCCN1CCOCC1	8%	7.3µM*	i	-27%	?	?
CCSc1nnc(C)c2ccccc12	3%	?	i	8%	7%	0%
COc1ccccc1[C@H]1C(c2cccc(Cl)c2)=NN(c2ccccc2)[C@@H]1CO	?	i	i	?	?	?
C=CCn1c(C)cc(C(=O)CSc2nc3ccccc3o2)c1C	23µM*	15µM*	?	-3%	-6%	?
COc1ccc(C2Nc3cccc(O)c3C(=O)N2Cc2ccccc2)cc1COc1ccc(NC(C)=O)cc1 (stereo not given)	·	i	i	·	·	·
CCc1nc2c(OCCOc3ccccc3)cccn2c1N(C)C(=O)c1ccc(C)cc1	·	i	i	-14%	-16%	·
OCC1(Cc2ccccc2)CCN(Cc2cnc(-c3cccc4ccccc34)nc2)CC1	?	i	i	-7%	-5%	-3%
CCC(=O)Nc1ccc(O)cc1	15%	·	·	·	·	-1%
O=C(O)c1ccc2oc(=O)c(S(=O)(=O)c3ccccc3)cc2c1	-10%	?	i	-1%	10%	-8%
COC(=O)c1[nH]c2ccc(Cl)cc2c1NC(=O)c1ccccc1[N+](=O)[O-]	5%	i	i	-3%	-3%	-1%
Cc1ccc(C)c(NC(=O)CSc2nc(=O)n(Cc3ccncc3)c3c2CCC3)c1	·	i	i	·	·	·
CN(C)CCCNC(=S)Nc1ccc(-c2ccccc2)cc1	4%	i	i	21µM*	?	10%
SMILES	MCF10A rerep	KB-V1 MDR tox	KB-3-1 cytotox	HT1080NT lethal	HT1080 IDH1KD tx	SW480 rerep
CCNC(=S)N(Cc1ccco1)Cc1cc2cc(OCC)ccc2[nH]c1=O	?	?	i	-13%	-4%	-34%
CC(C)CCCCCCCCCCCCC(=O)NCC(=O)NC1C(C)OC(Nc2ncnc3nc[nH]c23)C(O)C1O (stereo not given)	23%	?	0.01µM*	1.8µM*	0.12µM*	30%
COc1ccc2c(C)c(CCC(=O)NCCc3ccc(Cl)cc3)c(=O)oc2c1	·	i	i	·	·	·
CCCc1cc(C(=O)Cc2ccc(F)cc2)c(O)cc1O	?	i	i	23µM*	21µM*	-8%
CC1Cc2ccccc2N1C(=O)CSc1nc2c(c(=O)n(C)c(=O)n2C)n1Cc1ccc(F)cc1 (stereo not given)	0%	1.8µM*	i	-4%	-6%	-4%
COc1ccc(NC(=O)CSc2nc(-c3ccc(OC)cc3)[nH]c2-c2ccc(OC)cc2)cc1	·	i	i	·	·	·
CCOc1ccc(NC(=O)C2CCN(S(=O)(=O)c3ccc4c(c3)oc(=O)n4C)CC2)cc1	·	i	i	·	·	·
Cc1nc2ncccn2c1-c1csc(Nc2ccc(N(C)C)cc2)n1	?	?	0.012µM*	?	?	?
O=C(NCc1ccc2c(c1)OCO2)NC1CCCCC1	0%	i	i	10%	13%	1%
COc1ccc(-c2noc(-c3ccc(Cl)cc3[N+](=O)[O-])n2)cc1OC	-3%	18µM*	i	9%	-1%	0%
Cc1nc(NC(=O)/C=C/c2ccco2)sc1C	?	?	4.1µM*	-12%	?	8.2µM*
Cc1cc(NC(=O)CSc2nnc(-c3ccccc3)c(-c3ccccc3)n2)no1	12µM*	5.2µM*	7.3µM*	2.9µM*	5.2µM*	3.7µM*
COc1ccc(/C=C2\SC(=O)N(CC(=O)Nc3cccnc3)C2=O)cc1OC	12%	i	i	-11%	-9%	?
Cc1ccc(NC(=O)Cn2c(=O)n(Cc3ccco3)c(=O)c3sc4ccccc4c32)cc1C	·	i	i	·	·	·
O=S(=O)(c1ccc(Cl)cc1)c1nc(-c2cccc(Br)c2)oc1NCc1ccccc1	·	16µM*	?	·	·	·
Cc1cccc2c1-c1sc(C(=O)NCCCN3CCC(C)CC3)cc1CO2	23µM*	i	?	?	?	29µM*
O=C(ONC1=NCCCCC1)c1ccc(Cl)cc1	-9%	i	i	16µM*	23µM*	-3%
Cc1ccc(S(=O)(=O)NCCc2nnc3ccc(SCc4cccc(F)c4)nn23)cc1	·	i	i	·	·	·
CCOC(=O)N1CCN(CC(=O)Nc2c(C(=O)OC)[nH]c3cc(C)ccc23)CC1	3%	i	i	-2%	2%	-3%

Screens from PubChem.
